PubChem BioAssay AID1863 (Southern Research Specialized Biocontainment Screening …, 2009)
Among all 300,000 compounds or so, about 480 (0.16%) were called active.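 The calls were made as follows: active = inhibition over 29.93%, a cutoff 3 SD above the screen mean, later confirmed by dose response; inconclusive = inhibition over 29.93% but no dose response follow-up; inactive = inhibition at most 29.93% or unconfirmed.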 These entries were drawn from the full list. Measured potencies and affinities stand elsewhere.

experiment: inhibitors of PhoP regulon expression, primary screen, Salmonella Typhimurium, GFP reporter (AID 1863);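 also: 0% = low Mg2+ inducing control and 100% = high Mg2+ repressing control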; settings: S. Typhimurium PhoP-regulated promoter GFP reporter, 4 h; at 50 µM; hits give high values

inhibition, inactive:
O=C(NC(=S)N1CCN(C/C=C/c2ccccc2)CC1)c1cccnc1 -1.23%, Cc1cc(C)n(-c2nc(NCCCN(C)C)c3c4c(sc3n2)CCCC4)n1 -3.42%, Cc1cc(C)n(-c2nc(NCCO)c3c4c(sc3n2)CCCC4)n1 1.98%, Cn1cc(C(=O)NCc2cccnc2)c(=O)c2cc(S(=O)(=O)N3CCCCCC3)ccc21 1.24%, CS(=O)(=O)N(Cc1ccc(C(=O)NCCSCc2ccco2)cc1)c1ccccc1 -4.62%, Cc1cccc(N2CCN(C(=O)c3ccnn3C)CC2)c1C 0.84%, CC(C)(C)NCC(O)CON=C1c2ccccc2-c2ccccc21 (stereo not given) -0.28%, COCCNCC(O)CON=C1c2ccccc2-c2ccccc21 (stereo not given) -2.34%, Cc1n[nH]c(=S)n1-c1cccc(Cl)c1 -6.91%, CCn1cc(C(=O)NCc2ccc3c(c2)OCO3)c(=O)c2cc(F)c(N3CCN(C)CC3)cc21 6.63%, CCN(CC)CCNC(=O)c1cn(CC)c2cc(N3CCN(C)CC3)c(F)cc2c1=O 25.1%, CCN(CC)CCCNC(=O)c1cn(CC)c2cc(N3CCN(C(=O)c4ccco4)CC3)c(F)cc2c1=O 14.4%, CC1(C)S/C(=N/N=C/c2cccs2)NC1=O 0.99%, Cc1ccc(C)c(N2CCN(c3ccc([N+](=O)[O-])cn3)CC2)c1 1.13%, Cn1c(CNC(=O)c2ccc3c(c2)OCO3)nnc1SCC(=O)Nc1ccc(F)cc1 2.02%, COc1ccc(Br)cc1CN(C)C(=O)c1ccccc1OCc1c(C)noc1C -8.01%, Cc1ccc(N(CC(=O)NC2CCCCC2)S(=O)(=O)c2c(C)noc2C)cc1 6.34%, CC(O)CNCCNCc1c(OCc2ccccc2)ccc2ccccc12 (stereo not given) 32.8%, CC(C)(CO)NCc1c(OCc2ccc(Cl)cc2)ccc2ccccc12 -7.49%, COc1ccc(S(=O)(=O)N2CCC(NC(=O)C3CCCCC3)CC2)cc1 4.35%, Cc1ccc(-c2ccc(=O)n(CC(=O)NCc3ccco3)n2)cc1 6.56%, COc1ccc(NC(=O)C2CCN(S(=O)(=O)c3ccc(OC)c(OC)c3)CC2)c(OC)c1 5.61%, CCOC(=O)c1cnc(-c2ccccc2O)nc1Cl 3.92%, CCOC(=O)C(=O)Nc1ccccc1C(=O)OCC 9.09%, C[C@@H]1CC=C[C@H]2[C@H]1C(=O)N(Cc1ccccc1)[C@H]2c1ccc(-c2ccc(F)cc2)cc1F -3.92%, Cc1cc(C)c2[nH]c(=O)c(C(c3nnnn3CC3CCCO3)N3CCCC(C)C3)cc2c1 (stereo not given) -1.81%, O=[N+]([O-])c1ccc(CSc2nc3ccccc3o2)cc1 8.78%, O=[N+]([O-])c1ccc(Cl)cc1Sc1nc2ccccc2o1 0.44%, O=S(=O)(Nc1nccs1)c1cnc(Cl)c(Br)c1 -2.83%, Cc1cc(C(=O)CN2C(=O)NC3(CCCc4ccccc43)C2=O)c(C)n1Cc1cccs1 (stereo not given) 8.89%, CSCCC(NC(=O)c1cccc([N+](=O)[O-])c1)C(=O)OCC(=O)N1CCCC1=O (stereo not given) 1.97%, CCN=C1SC(CC(=O)NC2CCCCC2)C(=O)N1CC (stereo not given) 8.13%, Cc1ccc(C[n+]2cc(-c3ccc(Cl)cc3)n3c2CCC3)cc1 31.5%, Clc1ccc(C[n+]2cc(-c3ccccc3)n3c2CCCCC3)c(Cl)c1 8.08%, Cc1ccc(-c2c[n+](Cc3ccc(Cl)cc3)c3n2CCC3)cc1 -4.34%, Clc1ccc(-c2c[n+](Cc3cccc(Cl)c3)c3n2CCC3)cc1 5.53%, COC(=O)C(C)(C(=O)OC)c1ccc(C(F)(F)F)cc1[N+](=O)[O-] -5.58%, C=CCN1C(=O)C(CC(=O)Nc2ccc(OCC)cc2)N(Cc2ccccn2)C1=S (stereo not given) -2.55%, Cc1ccc(NC(=S)N2CCOCC2)c(C)c1 -0.67%, CN1C(=O)C(O)(CC(=O)c2cccs2)c2ccccc21 (stereo not given) -3.39%, O=C1C(=O)N(CC2CCCO2)C(c2ccccc2[N+](=O)[O-])/C1=C(/O)c1ccccc1 (stereo not given) 2.01%, CC1(C)CC(=O)C2=C(C1)OC(c1ccncc1)C(C#N)=C2N (stereo not given) -4.82%, O=C(NC1CCCCC1)C1CCN(c2cnccn2)CC1 17.7%, O=C(NC(Cc1ccccc1)C(=O)NCc1ccccn1)c1ccco1 (stereo not given) 1.32%, Nc1nc2ccccc2n1CCOc1ccc(Cl)cc1 11.6%, CCn1c(N)nc2ccccc21 5.85%, Cc1ccc(Cn2c(N)nc3ccccc32)cc1 11.5%, Nc1nc2ccccc2n1CCOc1ccc(F)cc1 10.1%, CC(NC(=O)c1ccco1)C(=O)OCC(=O)c1ccc(Cl)s1 (stereo not given) -10.8%, CN1C(C(=O)Nc2ncccn2)=C(O)c2ccccc2S1(=O)=O 5.72%, COc1cc(C(=O)NCc2nnc(SCC(=O)Nc3cc(C)on3)o2)cc(OC)c1OC -1.06%, CCOC(CNC(=O)Cn1nc(Cc2ccncc2)c2ccccc2c1=O)OCC 1.12%, CCN(CC)c1ccc(/C=N/Nc2ccccc2)c(O)c1 7.3%, CCN(CC)c1ccc(/C=N/Nc2nc(C)cc(=O)[nH]2)c(O)c1 6.35%, COc1ccc(O)c(/C=N/Nc2nc3ccccc3[nH]2)c1 -9.48%, Cc1ccccc1/C=N/Nc1nc2ccccc2[nH]1 -7.4%, CC1=C(C(N)=O)C(c2ccccn2)n2nc(SCc3ccccc3)nc2N1 (stereo not given) 1.82%, CCCCSc1nc2c(=O)[nH][nH]c(=O)c2n1Cc1ccccc1 -7.79%, Cc1ccc(NC(=O)NNC(=O)c2ccccc2)cc1 3.02%, C#CCOCCOCCOCCNc1nc(N2CCN(C(=O)CCCCCCCCCCNC(=O)[C@H]([C@@H](C)CC)n3cc(CCCCN=C(N)N)nn3)CC2)nc(N2CCN(C(=O)CCCCCCCCCCNC(=O)[C@H](CCCCN)n3cc(C)nn3)CC2)n1 24.6%, C#CCOCCOCCOCCNc1nc(N2CCN(C(=O)CCCCCCCCCCNC(=O)[C@@H](CCSC)n3cc(CCO)nn3)CC2)nc(N2CCN(C(=O)CCCCCCCCCCNC(=O)[C@H]([C@@H](C)CC)n3cc(CCCCN=C(N)N)nn3)CC2)n1 4.22%, C#CCOCCOCCOCCNc1nc(N2CCN(C(=O)CCCCCCCCCCNC(=O)[C@H](CO)n3cc(CCCSC)nn3)CC2)nc(N2CCN(C(=O)CCCCCCCCCCNC(=O)[C@H](CCCN=C(N)N)n3cc(C[C@@H](C)CC)nn3)CC2)n1 4.93%, C#CCOCCOCCOCCNc1nc(N2CCOCC2)nc(N2CCN(C(=O)CCCCCCCCCCNC(=O)[C@H]([C@@H](C)CC)n3cc(CCCCN=C(N)N)nn3)CC2)n1 11.5%, C#CCOCCOCCOCCNc1nc(N2CCN(C(=O)CCCCCCCCCCNC(=O)[C@H]([C@@H](C)CC)n3cc(CCCCN=C(N)N)nn3)CC2)nc(N2CCN(C(=O)CCCCCCCCCCNC(=O)[C@H](CCCCN)n3cc(C[C@@H](C)CC)nn3)CC2)n1 21.5%, C#CCOCCOCCOCCNc1nc(N2CCN(C(=O)CCCCCCCCCCNC(=O)[C@H]([C@@H](C)CC)n3cc(CCCCCN)nn3)CC2)nc(N2CCN(C(=O)CCCCCCCCCCNC(=O)[C@H]([C@@H](C)CC)n3cc(CCCCN=C(N)N)nn3)CC2)n1 11.9%, Cc1cc(C)nc(-n2nc(C)cc2NC(=O)CNCc2ccccc2)n1 1.3%, COC(=O)c1ccc(COc2ccc(/C=N/Nc3nc(C)cc(=O)[nH]3)cc2)cc1 2.45%, Cc1ccc(N2C(=O)c3cccc4c(Oc5ccccc5[N+](=O)[O-])ccc(c34)C2=O)c(C)c1 -0.66%, CC(=O)c1cccc(S(=O)(=O)N(C)C2CCN(C)CC2)c1 6.64%, COc1cnc(-c2cccc(C(F)(F)F)c2)[nH]c1=O -6.31%, COc1cnc(-c2ccccc2)[nH]c1=O 3.46%, CCN(CC)CCNC(=O)C(=O)Nc1ccc2c(c1)N(S(=O)(=O)c1cccs1)CCC2 0.58%, CC1(C)CC(=O)c2sc(NS(=O)(=O)c3ccc(Cl)cc3)nc2C1 -6.02%, CCn1c(CSc2nnc(-c3ccncc3)n2CCOC)nc2cc(C(=O)O)ccc21 1.32%, COc1ccc(NCC(O)COc2ccc(C(C)(C)C)cc2)cc1 (stereo not given) 18.9%, CC(C)(C)NCC(O)COc1ccc(Br)cc1 (stereo not given) -5.49%, COC(=O)c1cc(Nc2cc(C)c3c(O)cccc3n2)cc(C(=O)OC)c1 1.78%, Cc1ccc(Nc2cc(C)c3ccc(O)cc3n2)cc1C 59.6%, CC(=O)Nc1ccc(Nc2cc(C)c3ccccc3n2)cc1 -1.27%, COc1ccc(Nc2cc(C)c3ccccc3n2)cc1 -10.8%, O=C(Nc1ccccc1)c1cnc(-c2ccccc2)nc1-c1ccccc1 -0.26%, NC(=O)C1CCN(C(=O)CSc2ccccn2)CC1 -5.25%, CCCCCCNC(=O)c1cc(S(=O)(=O)N2CCc3ccccc32)ccc1F -0.27%, O=C(NNCc1ccc(O)cc1)c1ccccc1Cl -5.79%, O=C(O)CC(Cc1ccc(Cl)cc1)C(=O)Nc1ccc([N+](=O)[O-])cc1 (stereo not given) -6.77%, O=C(O)CC(Cc1ccccc1)C(=O)Nc1ccc([N+](=O)[O-])cc1 (stereo not given) -0.18%, CCOC(=O)C(NC(C)=O)C(O)c1ccc([N+](=O)[O-])cc1 (stereo not given) 4.56%, NC(CO)C(O)c1ccc([N+](=O)[O-])cc1 (stereo not given) 2.92%, O=[N+]([O-])c1ccc(C(O)C(CO)NC(=S)Nc2ccccc2)cc1 (stereo not given) -9.91%, O=C(Cc1ccccc1)NC(C(=O)O)C(O)c1ccc([N+](=O)[O-])cc1 (stereo not given) 2.69%
